Measurements from PubChem BioAssay (EPA / NIEHS).
“And” between values parts separate entries of the source, which are not always exact repeats. Identical values can stand only once. Results filed as inconclusive are left out. The source made the active and inactive calls. How the source made its calls: active means hit-call score of the fitted dose curve at least 0.9, where 1 is the maximum; inconclusive means response in the unintended direction; inactive means score below 0.9.

Columns and labels:
[1] = target: guinea pig Leukotriene D4 Receptor (LTD4), CYSLTR1 (gene 100135514) (UniProt Q2NNR5); assay: NVS_GPCR_gLTD4: NovaScreen (NVS) G Protein-Coupled Receptor Assay for guinea pig Leukotriene D4 Receptor (LTD4) (AID 2283248)
Method in brief: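 Radioligand displacement on guinea pig lung membranes, 1 h incubation, filtration and scintillation counting; DMSO as negative control. Duplicate 25 uM primary screen, then singleton concentration-response up to 50 uM.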

[2] = target: guinea pig Opioid, Kappa 1 Receptor (OpiateK), OPRK1 (gene 100135587) (UniProt P41144); assay: NVS_GPCR_gOpiateK: NovaScreen (NVS) G Protein-Coupled Receptor Assay for guinea pig Opioid, Kappa 1 Receptor (OpiateK) (AID 2283252);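 further: radioligand displacement from kappa opioid receptor in guinea pig cerebellar membranes; active means reduced radioligand binding relative to DMSO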
Method in brief: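 Signal is scintillation counts of filter-trapped radioligand bound to guinea pig cerebellar membrane receptor, measured 2 hours post-dosing. Activity is loss of binding versus DMSO, first at 25 uM in duplicate, then as concentration series for actives.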

[3] = target: human Serotonin, 5-Hydroxytryptamine Receptor 6 (5HT6), HTR6 (gene 3362) (UniProt P50406); assay: NVS_GPCR_h5HT6: NovaScreen (NVS) G Protein-Coupled Receptor Assay for human Serotonin, 5-Hydroxytryptamine Receptor 6 (5HT6) (AID 2283253)
Method in brief: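 Radioligand binding to 5HT6 in HEK293-derived membranes, cell-free, 1 h after dosing; bound ligand measured by filter-based scintillation counting. Primary screen in duplicate at 25 uM; actives retested in concentration series.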

[4] = target: human Adrenergic, Beta 1 Receptor (Adrb1), ADRB1 (gene 153) (UniProt P08588); assay: NVS_GPCR_hAdrb1: NovaScreen (NVS) G Protein-Coupled Receptor Assay for human Adrenergic, Beta 1 Receptor (Adrb1) (AID 2283258)
Method in brief: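 Cell-free radioligand displacement on receptor from human neuroepithelioma cells; 2 h after dosing, filter-based scintillation counting. Primary screen in duplicate at 25 uM, actives retested in concentration series; loss of signal vs DMSO baseline.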

[5] = target: human Adrenergic, Alpha 2c Receptor (Adra2C), ADRA2C (gene 152) (UniProt P18825); assay: NVS_GPCR_hAdra2C: NovaScreen (NVS) G Protein-Coupled Receptor Assay for human Adrenergic, Alpha 2c Receptor (Adra2C) (AID 2283259)
Method in brief: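 Radioligand binding on Sf9-expressed receptor membranes, 1 h after chemical dosing, filter-based scintillation read-out. Loss of binding fitted positively versus DMSO; primary duplicate screen at 25 uM, actives retested in concentration series.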

[6] = target: Beta-2 adrenergic receptor (Homo sapiens) (UniProt P07550); assay: NVS_GPCR_hAdrb2: NovaScreen (NVS) G Protein-Coupled Receptor Assay for human Adrenergic, Beta 2 Receptor (Adrb2) (AID 2283261)
Method in brief: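 Filter-based radioligand binding using receptor prepared from CHO cells, 1 h incubation, scintillation counting. Primary screen in duplicate at 25 uM, actives retested in concentration series; loss of binding relative to DMSO.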

[7] = target: human Adrenergic, Beta 3 Receptor (Adrb3), ADRB3 (gene 155) (UniProt P13945); assay: NVS_GPCR_hAdrb3: NovaScreen (NVS) G Protein-Coupled Receptor Assay for human Adrenergic, Beta 3 Receptor (Adrb3) (AID 2283262)
Method in brief: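 Membranes from SK-N-MC cells pretreated with isoproterenol and 8-bromo-cAMP were used in a radioligand competitive displacement binding assay. Binding was read by filter-based scintillation counting 1 hour after dosing. Primary screening was in duplicate at 25 uM, with concentration series in follow-up.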

[8] = target: human Dopamine Receptor D4.4 (DRD4.4), DRD4 (gene 1815) (UniProt P21917); assay: NVS_GPCR_hDRD4.4: NovaScreen (NVS) G Protein-Coupled Receptor Assay for human Dopamine Receptor D4.4 (DRD4.4) (AID 2283264)
Method in brief: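 Radioligand displacement on human DRD4.4 from CHO-derived membranes, 1 hour incubation, bound counts read by filtration and scintillation. Primary screen in duplicate at 25 uM; actives followed up in concentration series.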

[9] = tested on: bovine Histamine 1 Receptor (H1), gene 281231; assay: NVS_GPCR_bH1: NovaScreen (NVS) G Protein-Coupled Receptor Assay for bovine Histamine 1 Receptor (H1) (AID 2283246)
Method in brief: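 Radioligand displacement on bovine cerebellar membranes, 1 h after dosing, filter-based scintillation read-out; loss of signal vs DMSO. Duplicate single-concentration screen at 25 uM, then concentration-response up to 50 uM for hits.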

[10] = target: human Serotonin, 5-Hydroxytryptamine Receptor 7 (5HT7), HTR7 (gene 3363) (UniProt P34969); assay: NVS_GPCR_h5HT7: NovaScreen (NVS) G Protein-Coupled Receptor Assay for human Serotonin, 5-Hydroxytryptamine Receptor 7 (5HT7) (AID 2283255);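 further: hits reduce specific radioligand binding relative to DMSO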
Method in brief: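 Radioligand displacement on membranes from CHO cells expressing human 5HT7, 1 h incubation, filter-based scintillation counting. Primary screen used a single 25 uM concentration in duplicate; actives were followed up in concentration series.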

[11] = target: human Endothelin Receptor Type A (ETA), EDNRA (gene 1909) (UniProt P25101); assay: NVS_GPCR_hETA: NovaScreen (NVS) G Protein-Coupled Receptor Assay for human Endothelin Receptor Type A (ETA) (AID 2283265)
Method in brief: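 Cell-free radioligand displacement using SH-SY5Y-derived protein, 3 h incubation, filter-based scintillation counting. Primary screen in duplicate at 25 uM; actives then run in concentration-response up to 50 uM; loss of binding fitted versus DMSO.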

[12] = target: Type-1 angiotensin II receptor (Homo sapiens) (UniProt P30556); assay: NVS_GPCR_hAT1: NovaScreen (NVS) G Protein-Coupled Receptor Assay for human Angiotensin II receptor type 1 (AT1) (AID 2283263)
Method in brief: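 Membranes from KAN-TS cells; radioligand competitive displacement, 3 h, filtration and scintillation counting. Single-point duplicate screen at 25 uM, then concentration-response up to 50 uM for hits; loss of signal fitted versus DMSO.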

[13] = NVS_GPCR_bNPY_NonSelective: NovaScreen (NVS) G Protein-Coupled Receptor Assay for bovine Neuropeptide Y (NPY) Receptor, Non-selective Binding (AID 2283245)
Method in brief: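 Bovine hippocampal membranes incubated 1 hour with radioligand and test chemical. Bound ligand measured by filter-based scintillation counting. Single-concentration screen at 25 uM in duplicate, then concentration-response up to 50 uM.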

[14] = tested on: guinea pig Muscarinic, Peripheral (Mperiperal) Receptor, Non-selective Binding, gene 100379235; assay: NVS_GPCR_gMPeripheral_NonSelective: NovaScreen (NVS) G Protein-Coupled Receptor Assay for guinea pig Muscarinic, Peripheral (Mperiperal) Receptor, Non-selective Binding (AID 2283250)
Method in brief: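 Guinea pig bladder membranes, radioligand binding read 1 h after dosing by filter scintillation counting; loss of signal vs DMSO. Primary duplicate screen at 25 uM, then concentration-response up to 50 uM.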

[15] = target: human Adrenergic, Alpha 2A Receptor (Adra2A), ADRA2A (gene 150) (UniProt P08913); assay: NVS_GPCR_hAdra2A: NovaScreen (NVS) G Protein-Coupled Receptor Assay for human Adrenergic, Alpha 2A Receptor (Adra2A) (AID 2283257)
Method in brief: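 Radioligand filter-binding was run on HT29-derived membranes, cell-free, read by scintillation counting 1 h after dosing. Primary screening was in duplicate at 25 uM, with concentration series in follow-up. Loss of signal versus DMSO indicates displacement.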

[16] = target: human Serotonin, 5-Hydroxytryptamine Receptor 2A (5HT2A), HTR2A (gene 3356) (UniProt P28223); assay: NVS_GPCR_h5HT2A: NovaScreen (NVS) G Protein-Coupled Receptor Assay for human Serotonin, 5-Hydroxytryptamine Receptor 2A (5HT2A) (AID 2283249)
Method in brief: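 Human cortex membranes, cell-free radioligand binding; filter-based scintillation read 1.5 h after dosing. Duplicate screen at 25 uM first; displacement of specific binding (loss of signal) versus DMSO.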

[17] = target: human Histamine 1 Receptor (H1), HRH1 (gene 3269) (UniProt P35367); assay: NVS_GPCR_hH1: NovaScreen (NVS) G Protein-Coupled Receptor Assay for human Histamine 1 Receptor (H1) (AID 2283268)
Method in brief: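 Cell-free radioligand displacement at human H1 receptor, 1 h, filter scintillation counting; primary screen 25 uM in duplicate, hits in concentration series; loss of binding fitted vs DMSO.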

[18] = tested on: guinea pig Leukotriene B4 Receptor (LTB4), gene 100379538; assay: NVS_GPCR_gLTB4: NovaScreen (NVS) G Protein-Coupled Receptor Assay for guinea pig Leukotriene B4 Receptor (LTB4) (AID 2283247)
Method in brief: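 Radioligand displacement on guinea pig spleen membranes, filter-based scintillation counting 2 h after dosing. Primary duplicate single point at 25 uM; hits over threshold (e.g. 30% inhibition) run in concentration-response up to 50 uM, DMSO baseline.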

[19] = target: human Endothelin Receptor Type B (ETB), EDNRB (gene 1910) (UniProt P24530); assay: NVS_GPCR_hETB: NovaScreen (NVS) G Protein-Coupled Receptor Assay for human Endothelin Receptor Type B (ETB) (AID 2283267)
Method in brief: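 Human astrocytoma cell membranes; radioligand competitive binding read by filter scintillation counting 4 hours after dosing. Single-concentration duplicate screen at 25 uM, then singleton concentration-response up to 50 uM; loss of signal versus DMSO.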

[20] = target: human Adenosine A2a Receptor (AdoRA2a), ADORA2A (gene 135) (UniProt P29274); assay: NVS_GPCR_hAdoRA2a: NovaScreen (NVS) G Protein-Coupled Receptor Assay for human Adenosine A2a Receptor (AdoRA2a) (AID 2283256)
Method in brief: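 Cell-free radioligand binding on membranes from HEK293 expressing the receptor; competitive displacement read 1.5 h after dosing by filter-based scintillation counting. Primary screen in duplicate at 25 uM; actives followed in concentration series, with DMSO as baseline.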

Measured: AC50

Sequence of human Adrenergic, Alpha 2c Receptor (Adra2C), ADRA2C (gene 152) (P18825 whole entry, looked up): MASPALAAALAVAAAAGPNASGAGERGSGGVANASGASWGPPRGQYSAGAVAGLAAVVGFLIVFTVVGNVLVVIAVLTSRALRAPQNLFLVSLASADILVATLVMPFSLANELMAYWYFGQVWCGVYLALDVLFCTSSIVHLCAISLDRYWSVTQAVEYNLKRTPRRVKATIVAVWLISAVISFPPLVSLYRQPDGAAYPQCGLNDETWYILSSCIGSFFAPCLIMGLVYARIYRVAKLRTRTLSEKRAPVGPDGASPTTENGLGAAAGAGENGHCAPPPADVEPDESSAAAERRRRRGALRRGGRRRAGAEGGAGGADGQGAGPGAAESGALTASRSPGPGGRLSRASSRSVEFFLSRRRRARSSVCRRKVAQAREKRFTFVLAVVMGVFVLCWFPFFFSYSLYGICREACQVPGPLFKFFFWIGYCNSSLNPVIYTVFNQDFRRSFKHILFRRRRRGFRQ
Sequence of guinea pig Opioid, Kappa 1 Receptor (OpiateK), OPRK1 (gene 100135587) (P41144 whole entry, looked up): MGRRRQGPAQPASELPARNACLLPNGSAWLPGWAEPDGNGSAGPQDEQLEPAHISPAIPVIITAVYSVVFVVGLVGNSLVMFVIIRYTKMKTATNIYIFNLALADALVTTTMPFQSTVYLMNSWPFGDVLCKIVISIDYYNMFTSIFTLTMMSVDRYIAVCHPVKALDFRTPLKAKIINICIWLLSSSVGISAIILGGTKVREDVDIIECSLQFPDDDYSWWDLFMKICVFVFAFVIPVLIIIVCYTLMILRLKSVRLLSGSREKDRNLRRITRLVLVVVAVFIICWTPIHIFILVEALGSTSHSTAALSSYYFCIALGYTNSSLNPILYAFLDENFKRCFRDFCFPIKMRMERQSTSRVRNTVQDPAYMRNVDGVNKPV
Sequence of human Adrenergic, Beta 3 Receptor (Adrb3), ADRB3 (gene 155) (P13945 whole entry, looked up): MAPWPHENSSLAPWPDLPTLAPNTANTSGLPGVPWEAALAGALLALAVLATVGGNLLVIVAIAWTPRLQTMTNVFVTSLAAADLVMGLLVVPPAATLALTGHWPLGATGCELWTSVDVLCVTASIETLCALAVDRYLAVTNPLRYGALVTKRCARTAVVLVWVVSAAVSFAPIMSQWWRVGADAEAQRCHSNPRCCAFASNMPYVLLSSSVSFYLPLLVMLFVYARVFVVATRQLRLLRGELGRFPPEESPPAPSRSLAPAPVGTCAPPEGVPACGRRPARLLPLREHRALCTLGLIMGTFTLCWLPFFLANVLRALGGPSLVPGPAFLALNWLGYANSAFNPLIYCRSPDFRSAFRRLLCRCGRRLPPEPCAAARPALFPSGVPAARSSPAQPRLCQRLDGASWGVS
Sequence of guinea pig Leukotriene D4 Receptor (LTD4), CYSLTR1 (gene 100135514) (Q2NNR5 whole entry, looked up): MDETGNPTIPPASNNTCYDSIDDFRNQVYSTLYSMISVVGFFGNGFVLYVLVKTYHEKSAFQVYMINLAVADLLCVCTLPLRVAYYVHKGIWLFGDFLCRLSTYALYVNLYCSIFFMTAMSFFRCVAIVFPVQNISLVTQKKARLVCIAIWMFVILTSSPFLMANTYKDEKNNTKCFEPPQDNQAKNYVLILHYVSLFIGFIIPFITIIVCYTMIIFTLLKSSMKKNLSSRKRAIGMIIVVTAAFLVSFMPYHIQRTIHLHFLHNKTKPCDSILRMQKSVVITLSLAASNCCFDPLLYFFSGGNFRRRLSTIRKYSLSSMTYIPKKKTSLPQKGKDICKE
Sequence of Type-1 angiotensin II receptor (Homo sapiens) (P30556 whole entry, looked up): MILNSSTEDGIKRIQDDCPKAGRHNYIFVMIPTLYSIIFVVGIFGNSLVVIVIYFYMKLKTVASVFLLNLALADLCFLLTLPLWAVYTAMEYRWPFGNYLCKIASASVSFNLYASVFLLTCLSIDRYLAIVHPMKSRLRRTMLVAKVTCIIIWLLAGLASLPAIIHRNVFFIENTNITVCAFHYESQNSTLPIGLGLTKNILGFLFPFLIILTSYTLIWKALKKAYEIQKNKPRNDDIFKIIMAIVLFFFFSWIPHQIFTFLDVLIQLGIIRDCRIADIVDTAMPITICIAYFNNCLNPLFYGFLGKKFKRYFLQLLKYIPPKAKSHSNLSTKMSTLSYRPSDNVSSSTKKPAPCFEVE
Sequence of human Serotonin, 5-Hydroxytryptamine Receptor 6 (5HT6), HTR6 (gene 3362) (P50406 whole entry, looked up): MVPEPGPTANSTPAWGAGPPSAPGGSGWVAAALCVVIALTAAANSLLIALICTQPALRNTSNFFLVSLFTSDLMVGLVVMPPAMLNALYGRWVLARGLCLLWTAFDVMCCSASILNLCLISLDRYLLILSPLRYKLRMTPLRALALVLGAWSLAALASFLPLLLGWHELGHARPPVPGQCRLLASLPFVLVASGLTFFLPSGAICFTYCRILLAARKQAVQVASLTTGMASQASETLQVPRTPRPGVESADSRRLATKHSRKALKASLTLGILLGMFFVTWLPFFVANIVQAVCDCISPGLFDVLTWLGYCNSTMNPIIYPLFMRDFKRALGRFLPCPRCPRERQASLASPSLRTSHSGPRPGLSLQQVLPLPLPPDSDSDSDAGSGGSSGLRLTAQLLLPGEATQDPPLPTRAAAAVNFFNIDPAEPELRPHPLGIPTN
Sequence of human Dopamine Receptor D4.4 (DRD4.4), DRD4 (gene 1815) (P21917 whole entry, looked up): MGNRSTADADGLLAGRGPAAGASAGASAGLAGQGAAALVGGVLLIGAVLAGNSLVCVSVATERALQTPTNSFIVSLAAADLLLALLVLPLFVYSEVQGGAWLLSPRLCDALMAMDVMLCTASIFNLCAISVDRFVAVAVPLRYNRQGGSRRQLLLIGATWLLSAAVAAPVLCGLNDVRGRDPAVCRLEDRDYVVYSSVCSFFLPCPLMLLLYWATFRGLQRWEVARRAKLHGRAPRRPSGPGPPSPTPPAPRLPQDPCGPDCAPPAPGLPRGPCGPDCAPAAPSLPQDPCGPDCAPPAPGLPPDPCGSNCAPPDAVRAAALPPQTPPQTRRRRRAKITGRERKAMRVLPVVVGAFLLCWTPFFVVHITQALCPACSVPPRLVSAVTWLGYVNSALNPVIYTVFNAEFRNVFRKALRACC
Sequence of Beta-2 adrenergic receptor (Homo sapiens) (P07550 whole entry, looked up): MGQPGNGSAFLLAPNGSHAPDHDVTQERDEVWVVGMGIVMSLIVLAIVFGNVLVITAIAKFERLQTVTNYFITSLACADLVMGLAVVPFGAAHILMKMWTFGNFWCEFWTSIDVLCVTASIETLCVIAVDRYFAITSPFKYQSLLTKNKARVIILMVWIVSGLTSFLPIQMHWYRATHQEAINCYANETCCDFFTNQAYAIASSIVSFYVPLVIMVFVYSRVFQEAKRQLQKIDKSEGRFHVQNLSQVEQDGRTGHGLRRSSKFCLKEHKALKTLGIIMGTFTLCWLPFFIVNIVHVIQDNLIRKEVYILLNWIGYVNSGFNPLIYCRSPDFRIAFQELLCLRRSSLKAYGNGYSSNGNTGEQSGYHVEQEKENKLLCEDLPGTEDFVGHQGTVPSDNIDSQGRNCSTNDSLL
Sequence of human Serotonin, 5-Hydroxytryptamine Receptor 7 (5HT7), HTR7 (gene 3363) (P34969 whole entry, looked up): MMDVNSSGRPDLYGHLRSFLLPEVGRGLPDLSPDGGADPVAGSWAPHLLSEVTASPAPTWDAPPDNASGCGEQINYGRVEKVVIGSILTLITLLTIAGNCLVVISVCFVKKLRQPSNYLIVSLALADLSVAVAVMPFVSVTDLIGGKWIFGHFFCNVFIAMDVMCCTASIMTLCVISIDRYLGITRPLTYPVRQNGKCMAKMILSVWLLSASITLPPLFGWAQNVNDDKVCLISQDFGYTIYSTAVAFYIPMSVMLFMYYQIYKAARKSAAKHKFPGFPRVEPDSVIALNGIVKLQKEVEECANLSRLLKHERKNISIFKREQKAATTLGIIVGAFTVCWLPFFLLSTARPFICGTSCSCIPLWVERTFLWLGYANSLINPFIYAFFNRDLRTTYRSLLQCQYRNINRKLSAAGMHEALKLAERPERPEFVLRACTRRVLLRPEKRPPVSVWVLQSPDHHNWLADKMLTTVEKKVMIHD
Sequence of human Endothelin Receptor Type A (ETA), EDNRA (gene 1909) (P25101 whole entry, looked up): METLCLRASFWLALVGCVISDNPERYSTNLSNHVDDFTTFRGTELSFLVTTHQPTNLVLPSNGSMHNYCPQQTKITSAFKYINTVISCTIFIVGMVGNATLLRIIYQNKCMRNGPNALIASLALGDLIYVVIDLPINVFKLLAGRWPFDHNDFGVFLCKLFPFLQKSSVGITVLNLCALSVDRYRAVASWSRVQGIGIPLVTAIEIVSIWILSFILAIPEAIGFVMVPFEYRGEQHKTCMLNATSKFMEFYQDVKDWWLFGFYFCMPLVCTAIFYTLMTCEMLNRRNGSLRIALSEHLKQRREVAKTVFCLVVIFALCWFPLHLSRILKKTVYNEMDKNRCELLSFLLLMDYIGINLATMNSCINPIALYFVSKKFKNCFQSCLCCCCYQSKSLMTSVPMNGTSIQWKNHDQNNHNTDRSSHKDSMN
Sequence of human Serotonin, 5-Hydroxytryptamine Receptor 2A (5HT2A), HTR2A (gene 3356) (P28223 whole entry, looked up): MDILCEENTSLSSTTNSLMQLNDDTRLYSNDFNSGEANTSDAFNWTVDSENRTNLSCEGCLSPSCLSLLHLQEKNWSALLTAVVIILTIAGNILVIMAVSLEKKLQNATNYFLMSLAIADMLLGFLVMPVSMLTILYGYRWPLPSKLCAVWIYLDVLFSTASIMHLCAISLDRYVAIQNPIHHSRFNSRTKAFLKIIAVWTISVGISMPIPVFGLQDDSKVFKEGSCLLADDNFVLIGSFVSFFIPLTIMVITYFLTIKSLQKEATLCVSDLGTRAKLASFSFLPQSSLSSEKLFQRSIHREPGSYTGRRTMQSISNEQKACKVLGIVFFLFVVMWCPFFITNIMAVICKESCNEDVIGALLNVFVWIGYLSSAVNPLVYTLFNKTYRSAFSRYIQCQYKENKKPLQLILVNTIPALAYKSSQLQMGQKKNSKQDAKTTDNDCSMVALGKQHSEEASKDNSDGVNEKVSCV

CC/C(=C(/CC)c1ccc(O)cc1)c1ccc(O)cc1
inactive: [8]
active: [1] 5.08 µM | [2] 15.1 µM | [3] 25 µM and 19.5 µM | [4] 43.5 µM | [5] 19.2 µM and 25 µM and 5.86 µM | [6] 40.3 µM | [7] 13.9 µM

COc1cccc([C@H](O)C2CCN(CCc3ccc(F)cc3)CC2)c1OC
inactive: [7] | [11]
active: [9] 5.41 µM | [2] 12.1 µM | [10] 0.395 µM

O=c1[nH]sc2ccccc12
active: [1] 3.31 µM | [2] 21.5 µM | [3] 14.3 µM | [10] 14.7 µM | [12] 25 µM

CN(C)c1ccc(C(=C2C=CC(=[N+](C)C)C=C2)c2ccc(N(C)C)cc2)cc1
active: [13] 11.2 µM | [14] 5.05 µM | [2] 4.24 µM | [3] 13.9 µM | [10] 4.11 µM | [15] 2.59 µM | [5] 1.79 µM | [6] 14.4 µM | [7] 16.3 µM | [8] 1.11 µM | [11] 1.81 µM

CCN(Cc1cccnc1)C(=O)c1cccc(Cl)c1[C@]1(C)C(=O)N(Cc2ccc(OC)cc2OC)c2ccc(Cl)cc21
active: [1] 9.32 µM | [16] 15.9 µM | [2] 11.1 µM | [10] 6.41 µM | [5] 2.22 µM | [12] 3.69 µM
inactive: [13] | [15]

CCN(CC)C(=O)c1cc(S(=O)(=O)Cc2ccccc2)c(N2CCC(c3ccccc3)CC2)cc1N(CC)CCN(C)C
inactive: [13] | [7] | [17]
active: [16] 8.55 µM | [14] 12 µM | [2] 23.4 µM | [3] 0.971 µM | [10] 8.87 µM | [5] 9.22 µM | [6] 16.5 µM | [8] 16.3 µM

CC(C)(C)c1cc(/C=C2\SC(N)=NC2=O)cc(C(C)(C)C)c1O
inactive: [9]

Cc1oc2c(NC(=O)c3c(Cl)cccc3Cl)cccc2c1C(C)(C)O
active: [9] 25 µM
inactive: [7]

CN(C[C@@H](CC[N+]12CCC(C3CCCCC3)(CC1)CC2)c1ccc(Cl)c(Cl)c1)C(=O)c1cc(C(F)(F)F)cc(C(F)(F)F)c1
active: [18] 0.166 µM | [3] 10.5 µM | [10] 1.53 µM | [12] 33.1 µM
inactive: [19]

O=CCCCC=O
inactive: [9]

CC[C@H](NC(=O)c1cc(F)ccc1NS(=O)(=O)c1cccc2cccnc12)c1ccccc1
inactive: [1]
active: [18] 0.206 µM | [3] 1.31 µM

CC(C)(O)c1ccc(CNC(=O)c2cccnc2Oc2ccc3nonc3c2)cc1
inactive: [20]
active: [18] 0.646 µM | [2] 14.3 µM

CCCCCCCCCC(=O)O
inactive: [18] | [10] | [20]
